In the supplement of paper PMC6555819 one finds PBM binding z-score data, which are given here for six sequences.

Assay in all cases: PBM binding z-score (relative to random genomic background probes); higher = stronger binding; sequences stand for … in GC…GCGATTGACAGCGTAGAATGAAGG
In test [1] the test system is FXR:RXRa (NR concentration 270 nM, RXRa partner concentration 90 nM). In outline: (§1)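 For binding z-scores, the reference was random background probes on custom Agilent 4×180K protein-binding microarrays. These arrays were incubated 1 h with ligand-free nuclear receptor dimers in PBS pH 7.4, 2% milk, 0.02% Triton X-100, 1 mM DTT, 0.2 mg/mL BSA and 0.4 mg/ml salmon testes DNA. Fluorescence was scanned after antibody detection of each partner (one per run) and regression-normalized.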

Test [2] concerns LXRa:RXRa (NR concentration 270 nM, RXRa partner concentration 90 nM). In a few lines:
as §1

The test system of test [3] is LXRa homodimer (NR concentration 270 nM). In a few lines:
as §1

Test [4] has as its system LXRb:RXRa (NR concentration 270 nM, RXRa partner concentration 90 nM). In outline: as §1
Test [5] has as its system LXRb homodimer (NR concentration 270 nM). In a few lines:
as §1

The subject of test [6] is PPARa:RXRa (NR concentration 270 nM, RXRa partner concentration 90 nM). In a few lines:
as §1

Test [7] deals with PPARg:RXRa (NR concentration 180 nM, RXRa partner concentration 90 nM). In outline:
as §1

For test [8], the system named is PPARg:RXRa 270nM:90nM, anti-RXR (NR concentration 270 nM, RXRa partner concentration 90 nM). In outline: as §1
Test [9] deals with PPARg:RXRa 30nM:10nM, anti-RXR (NR concentration 30 nM, RXRa partner concentration 10 nM). In a few lines:
as §1

Test [10] concerns PPARg:RXRa 90nM:30nM, anti-RXR (NR concentration 90 nM, RXRa partner concentration 30 nM). In a few lines:
as §1

In test [11] the test system is PPARg:RXRa DBDmut IVT, anti-RXR (DBD mutation: RXRa K156A/R161A, NR concentration 270 nM, RXRa partner concentration 90 nM). In outline: as §1
In test [12] the test system is PPARg:RXRa IVT, anti-PPARg (NR concentration 270 nM, RXRa partner concentration 90 nM). In a few lines:
as §1

Test [13] concerns PPARg DBDmut:RXRa IVT, anti-PPARg (DBD mutation: PPARg1 K132A/R137A, NR concentration 270 nM, RXRa partner concentration 90 nM). In outline: as §1
For test [14], the system named is PPARg DBDmut IVT, anti-PPARg (DBD mutation: PPARg1 K132A/R137A, NR concentration 270 nM). In outline: as §1
For test [15], the system named is PPARg homodimer (NR concentration 180 nM). In outline:
as §1

The subject of test [16] is PXR:RXRa (NR concentration 270 nM, RXRa partner concentration 90 nM). In a few lines: as §1
Test [17] concerns PXR homodimer (NR concentration 270 nM). In a few lines:
as §1

The test system of test [18] is RARa:RXR (NR concentration 270 nM, RXRa partner concentration 90 nM). In outline: as §1
In test [19] the test system is RARa homodimer (NR concentration 270 nM). In outline:
as §1

The subject of test [20] is RARb:RXRa (NR concentration 270 nM, RXRa partner concentration 90 nM). In outline:
as §1

Take AGAATGAGGTTATACGTAGCTCAGGGAAGAAAGT: the PBM binding z-score in test [1] was 1.61; in test [2], 1.23; in [3], -0.204; in test [4], 1.05; in test [5], -0.347; in [6] it was 2.86. In addition, the PBM binding z-score was found to be 1.46 in [7]; 1.95 in test [8]; 0.439 in [9]; 1.23 in test [10]; 3.72 in test [11]; 1.8 in [12]. In addition, the PBM binding z-score in test [13] stood at 0.808; in test [14], 0.83; in [15], 0.431; in test [16], 0.653; in [17], 0.0212; in test [18], 1.15. Also, the PBM binding z-score in test [19] is 0.35; in test [20], 1.11.
As to CTCGAAAGGTCGGTTGAGGTGAGTCTACGGATAA, the PBM binding z-score in [1] was 2.75; in [2], 1.97; in test [3], -0.215; in test [4] it was 1.29; in test [5] it was -0.179; in [6], 2.62. Also, the PBM binding z-score turned out to be 0.161 in [7]; 1.13 in [8]; 0.171 in test [9]; 0.803 in test [10]; 0.22 in test [11]; 0.948 in test [12]. In addition, the PBM binding z-score was -0.0486 in test [13]; -0.386 in [14]; 1.13 in [15]; 3.39 in test [16]; -0.0836 in test [17]; 2.2 in test [18]. The PBM binding z-score in test [19] is -0.523; in [20], 2.97.
Turning to CGTCCAAGGTCAGAGAGGTCAGTAAATGCCGAGT, the PBM binding z-score in test [1] came to 5.8; in test [2] it was 4.99; in [3], 3.02; in test [4], 4.55; in [5], 0.428; in [6], 4.81. For the same sequence, the PBM binding z-score in [7] was found to be 3.48; in test [8], 4.16; in test [9], 1.04; in test [10], 2.7; in test [11], 2.74; in [12], 3.23. Moreover, the PBM binding z-score in [13] was 0.177; in test [14], 0.266; in test [15], 4.38; in test [16], 5.96; in test [17] it was 12; in test [18], 5.41. In addition, the figures for the PBM binding z-score in test [19] and in test [20] were 1.88 and 5.28, respectively.
Consider ACTATTAGTTGAGACGAGGGCAACTGATAGGTTG, for which the PBM binding z-score was 0.629 in test [1]; -0.0348 in test [2]; 0.074 in [3]; -0.0916 in test [4]; -0.0432 in [5]; 0.621 in [6]. Also, the PBM binding z-score in test [7] is 0.7; in test [8], 0.45; in test [9] it was 0.365; in test [10], 0.668; in test [11], 0.393; in test [12] it was 0.643. Further, the PBM binding z-score stood at 1.37 in test [13]; 1.23 in test [14]; 0.253 in test [15]; 1.22 in [16]; 0.231 in test [17]; 0.44 in [18]. In addition, the PBM binding z-score in test [19] stood at 0.299; in test [20], 1.16.
In the case of GCTTACGGCTCAAAGGTTATAGCATGAATAGAAT, the PBM binding z-score in [1] was 0.876; in test [2] it was 1.45; in test [3], 0.0597; in test [4], 1.7; in [5], -0.639; in [6], 2.62. For the same sequence, the PBM binding z-score in [7] was 2.18; in test [8] it was 3.88; in [9], 1.46; in [10] it was 3.1; in [11], -0.386; in test [12], 0.149. Besides, the PBM binding z-score in test [13] is -0.0168; in [14], 0.142; in test [15], 0.0753; in test [16], 1.47; in [17], -0.195; in test [18], 2.06. In addition, the results for the PBM binding z-score in test [19] and in [20] were 0.137 and 1.21, respectively.
As to AGATGTAGGTTAGCTGGGGTCATTCAGACTAGGC, the PBM binding z-score in [1] was determined as 4.46; in [2], 5.57; in [3], 2.58; in [4], 4.53; in test [5] it was 1.17; in test [6], 4.85. Moreover, the PBM binding z-score worked out at 5.03 in test [7]; 4.61 in test [8]; 2.17 in [9]; 3.72 in test [10]; 5.87 in test [11]; 5.76 in [12]. For the same sequence, the PBM binding z-score in test [13] was 1.86; in test [14], 0.481; in test [15], 2.31; in test [16], 6.19; in test [17], 3.97; in [18], 5.41. Besides, the PBM binding z-score came out at 0.958 in test [19] and 3 in [20].
